NALP3 yeast inh: NALP3 inhibition in yeast; inhibition, % at 10 µM; 330,000 tested, 0.39% active; Yeast reconstituted NLRP3/ASC/caspase-1, beta-gal luminescence, 24 h;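 active = inhibition of 50% or more; inactive = inhibition below 50%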;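 also: plate controls were induced DMSO wells for no effect and uninduced yeast grown without galactose for full effect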
TIM10 inh: growth inhibitors of TIM10 yeast strain. S. cerevisiae TIM10 strain growth, BacTiter-Glo luminescence, 24 h. inhibition, % at 10 µM. 330,000 tested, 1.4% active. AID 463195;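 active = inhibition of 40% or more at the single tested concentration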;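 also: wild-type TIM10 isogenic control strain grown at permissive 25 °C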
SKKanGAS inh: SKKanGAS growth inhibition; S. pyogenes SKKanGAS, kanamycin growth, BacTiter-Glo, 6 h; inhibition, % at 7.5 µM; 300,000 tested, 1.3% active;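 active = mean replicate score, as percent of positive control median, at least 50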;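 also: strain carries kanamycin resistance gene driven by streptokinase promoter and grows in 40 µg/ml kanamycin; loss of luminescence reflects streptokinase promoter inhibition or plain growth inhibition; 0% = median of DMSO wells and 100% = positive control at its reference dose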
tim10-1 inh: growth inhibitors of tim10-1 mutant yeast; 330,000 tested, 2.2% active; inhibition, % at 20 µM; S. cerevisiae tim10-1 ts strain growth, BacTiter-Glo, 24 h; AID 463190;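 active = inhibition of at least 40%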;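 also: mutant grown at 25 °C; 0% = DMSO wells with yeast and 100% = wells holding no yeast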
tim23-1 inh: tim23-1 yeast growth inhibition; 330,000 tested, 1.3% active; S. cerevisiae tim23-1 growth, BacTiter-Glo luminescence, 24 h; inhibition, % at 20 µM;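 active = growth inhibition of the mutant yeast at or above 50%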;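 also: temperature-sensitive mutant grown at 25 °C; plate controls were DMSO-treated mutant yeast for no effect and medium wells lacking yeast for full effect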
tim10-1 conf: confirmation of tim10-1 mutant yeast growth inhibitors; shares compounds with tim10-1 inh; S. cerevisiae tim10-1 ts strain growth, BacTiter-Glo, 24 h; inhibition, % at 20 µM; 7,400 tested, 56% active; AID 463213;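 active = inhibition of yeast growth at or above a set limit in either of two repeat tests at 20 µM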;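 also: tim10-1 mutant grown at permissive 25 °C to find synthetic lethal compounds; 0% = DMSO yeast wells and 100% = medium wells without yeast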
TIM10 conf: TIM10 yeast growth inhibition, confirmed. shares compounds with TIM10 inh. S. cerevisiae tim10 strain growth, BacTiter-Glo luminescence, 24 h. inhibition, % at 10 µM. 4,600 tested, 63% active;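 active = inhibition of yeast growth at or above a set limit in either of two replicates at 10 µM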;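 also: this counterscreen used the strain with wild-type TIM10; 0% = yeast with DMSO and 100% = medium wells lacking yeast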
tim23-1 confirm: confirmation of tim23-1 mutant yeast growth inhibitors. S. cerevisiae tim23-1 growth, BacTiter-Glo luminescence, 24 h. 4,400 tested, 83% active. AID 463218. inhibition, % at 20 µM. shares compounds with tim23-1 inh;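 active = inhibition above about 39% in either of two replicate wells at 20 µM, limit read from the data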;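 also: temperature-sensitive tim23-1 mutant grown at 25 °C; 0% = DMSO wells with yeast and 100% = medium wells without yeast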
Numbers without * were called inactive. Sampled rows, rich in hits. Any-hit rate of the full collection: about 4.6%.

Results for COC(CNC(=O)CNC(=S)N(Cc1ccccc1)Cc1cccs1)OC ?
NALP3 yeast inh: 9; TIM10 inh: -7; SKKanGAS inh: -3; tim10-1 inh: 16; tim23-1 inh: 12

What do the screens show for `COc1cc(N=c2ssnc2Cl)cc(OC)c1`?
NALP3 yeast inh: 16; TIM10 inh: 33; SKKanGAS inh: 14; tim10-1 inh: 55*; tim23-1 inh: 76*; tim10-1 conf: 58*; tim23-1 confirm: 79*

Results for COc1ccccc1NNC(=O)c1cc(C(C)(C)C)nn1Cc1ccccc1 ?
NALP3 yeast inh: 23; TIM10 inh: 13; SKKanGAS inh: -5; tim10-1 inh: 12; tim23-1 inh: 35

What do the screens show for `COc1ccc(-c2csc(Nc3ccccc3)n2)cc1`?
NALP3 yeast inh: 14; TIM10 inh: 61*; SKKanGAS inh: 3; tim10-1 inh: 46*; tim23-1 inh: 54*; tim10-1 conf: 37*; TIM10 conf: 43*; tim23-1 confirm: 48*

How did NC(=O)c1cc(Br)cc2c3c([nH]c12)CCCC3 do in these assays?
NALP3 yeast inh: 20; TIM10 inh: 56*; SKKanGAS inh: 18; tim10-1 inh: 69*; tim23-1 inh: 76*; tim10-1 conf: 58*; TIM10 conf: -8; tim23-1 confirm: 62*

Results for COc1ccc(C(=O)/C=C2/C(=O)Nc3ccccc32)cc1OC ?
NALP3 yeast inh: 26; TIM10 inh: 76*; SKKanGAS inh: 0; tim10-1 inh: 64*; tim23-1 inh: 80*; tim10-1 conf: 65*; TIM10 conf: 73*; tim23-1 confirm: 57*

How did CC(=O)C1CCCN(C(=O)c2ccc3nc(Cc4cccc(Cl)c4)oc3c2)C1 (configuration not stated) do in these assays?
NALP3 yeast inh: 3; TIM10 inh: 8; SKKanGAS inh: -1; tim10-1 inh: 27; tim23-1 inh: 22

How did COC(=O)c1ccccc1NC1=C/C(=N\S(=O)(=O)c2cccs2)c2ccccc2C1=O do in these assays?
NALP3 yeast inh: 38; TIM10 inh: 41*; SKKanGAS inh: 22; tim10-1 inh: 46*; tim23-1 inh: 56*; tim10-1 conf: 41*; TIM10 conf: 27; tim23-1 confirm: 40*

How did CCCCNC(=O)/C(=C\c1ccc([N+](=O)[O-])o1)NC(=O)c1ccccc1 do in these assays?
NALP3 yeast inh: 18; TIM10 inh: 28; SKKanGAS inh: 5; tim10-1 inh: 38; tim23-1 inh: 32

What do the screens show for `CCOC(=O)/C(C#N)=C1\C(=O)N(Cc2ccccc2)c2ccccc21`?
NALP3 yeast inh: 13; TIM10 inh: 31; SKKanGAS inh: -2; tim10-1 inh: 43*; tim23-1 inh: 53*; tim10-1 conf: 30; tim23-1 confirm: 53*

How did COc1cc(C(=O)OCC(=O)Nc2nnc(-c3ccccc3)o2)cc(OC)c1OC do in these assays?
NALP3 yeast inh: 14; TIM10 inh: -9; SKKanGAS inh: 31; tim10-1 inh: -9; tim23-1 inh: -2

What do the screens show for `N/C(Cc1ccc([N+](=O)[O-])cc1)=N\OC(=O)c1ccc([N+](=O)[O-])cc1`?
NALP3 yeast inh: 14; TIM10 inh: 84*; SKKanGAS inh: 10; tim10-1 inh: 59*; tim23-1 inh: 67*; tim10-1 conf: 74*; TIM10 conf: 86*; tim23-1 confirm: 84*

Results for COc1cccc(N=Cc2nc(-c3ccccc3)oc2OC(C)=O)c1 ?
NALP3 yeast inh: 1; TIM10 inh: 44*; SKKanGAS inh: 3; tim10-1 inh: 64*; tim23-1 inh: 74*; tim10-1 conf: 51*; TIM10 conf: 34*; tim23-1 confirm: 70*

Results for O=C(Nc1scc(-c2ccc(F)cc2)c1C(=O)O)c1ccco1 ?
NALP3 yeast inh: 22; TIM10 inh: 2; SKKanGAS inh: 12; tim10-1 inh: -8; tim23-1 inh: 20

Results for O=C(Cn1nc(Cl)nc1Cl)c1cc2ccccc2oc1=O ?
NALP3 yeast inh: -29; TIM10 inh: 57*; SKKanGAS inh: 4; tim10-1 inh: 59*; tim23-1 inh: 72*; tim10-1 conf: 53*; TIM10 conf: 44*; tim23-1 confirm: 69*

What do the screens show for `O=C(Nc1nc2ccccc2s1)C1CC(=O)N(c2ccc(Br)cc2)C1` (configuration not stated)?
NALP3 yeast inh: 15; TIM10 inh: 46*; SKKanGAS inh: 22; tim10-1 inh: 49*; tim23-1 inh: 73*; tim10-1 conf: 37*; TIM10 conf: 36*; tim23-1 confirm: 74*

Results for COC(=O)c1c(NC(=S)Nc2ccc(C(=O)N3CCOCC3)cc2)sc2c1CCC2 ?
NALP3 yeast inh: 5; TIM10 inh: 8; SKKanGAS inh: 2; tim10-1 inh: 7; tim23-1 inh: 6

Results for CC(C)CCN(C(=O)c1cc(=O)[nH]c2ccccc12)c1c(N)n(Cc2ccccc2)c(=O)[nH]c1=O ?
NALP3 yeast inh: -2; TIM10 inh: -2; tim10-1 inh: -7; tim23-1 inh: 3

How did Nc1nc(Nc2ccc(Cl)cc2)nc2ccccc12 do in these assays?
NALP3 yeast inh: 40; TIM10 inh: 68*; tim10-1 inh: 67*; tim23-1 inh: 58*; tim10-1 conf: 57*; TIM10 conf: 67*; tim23-1 confirm: 55*

Results for O=C(CSc1nc2ccccc2[nH]1)Nc1ccc(N2CCOCC2)cc1 ?
NALP3 yeast inh: 20; TIM10 inh: 2; SKKanGAS inh: -6; tim10-1 inh: 1; tim23-1 inh: 10

How did CC(=O)Nc1ccccc1-c1ccc(C)o1 do in these assays?
NALP3 yeast inh: -1; TIM10 inh: 5; SKKanGAS inh: -2; tim10-1 inh: -1; tim23-1 inh: 1

Results for CN(C)CCN(C)Cc1c2ccccc2c(CN(C)CCN(C)C)c2ccccc12 ?
NALP3 yeast inh: 4; TIM10 inh: 32; SKKanGAS inh: -3; tim10-1 inh: 47*; tim23-1 inh: 58*; tim10-1 conf: 36*; tim23-1 confirm: 56*

What do the screens show for `Cc1ccc(CNS(=O)(=O)c2cn(C)c(=O)n(C)c2=O)cc1`?
NALP3 yeast inh: 11; TIM10 inh: 3; SKKanGAS inh: -4; tim10-1 inh: 6; tim23-1 inh: 5

What do the screens show for `Cc1cccc(C)c1NC(=O)C(C)N1CCCC1` (configuration not stated)?
NALP3 yeast inh: 7; TIM10 inh: -10; SKKanGAS inh: -21; tim10-1 inh: 3; tim23-1 inh: -16

Screening results (PubChem BioAssay)
